FEN1 inh: blocks human flap endonuclease 1; P39748; Potency, µM (top dose mostly 114 µM), for inactives: at the highest dose activity change, negative = inhibition, hits mostly inhibitors; Recombinant FEN1 flap cleavage, fluorescence, 15 min; AID 588795; actives 0.35% (n = 390,000); also: % is scaled to controls: 0 for no effect and ±100 for the full control effect; nearly all actives have a fitted effect of over 65% in size
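Read-out was taken twice, immediately and after 15 min, following addition of 50 nM substrate to 10 nM FEN1 that had sat with test compound for 15 min at room temperature. Curves came from a four-parameter Hill model.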
POLK inh: DNA polymerase kappa (human) inhibition; Q9UBT6; purified Pol kappa, fluorescent DNA synthesis assay, 10 min; Potency, µM (series often up to 107 µM), for inactives: top-dose activity, negative = inhibition, actives largely listed as inhibitors; actives 0.53% (n = 400,000); AID 588579; also: % is scaled to controls: 0 for no effect and ±100 for the full control effect
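Pol kappa 10 nM + cpd, 15 min RT; start w/ substrate 50 nM final; fluorescence kinetic read, 0 and 10 min. Neg ctrl: buffer, no enzyme.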
Pol iota inh: blocks human DNA polymerase iota activity; Q9UNA4; Pol iota fluorescent replication assay, 10 min; Potency, µM (top dose mostly 115 µM), without a hit: at the highest dose activity, negative = inhibition, most hits filed as inhibitors; actives 1% (n = 390,000)
Target sequence (Q9UNA4 whole entry, looked up): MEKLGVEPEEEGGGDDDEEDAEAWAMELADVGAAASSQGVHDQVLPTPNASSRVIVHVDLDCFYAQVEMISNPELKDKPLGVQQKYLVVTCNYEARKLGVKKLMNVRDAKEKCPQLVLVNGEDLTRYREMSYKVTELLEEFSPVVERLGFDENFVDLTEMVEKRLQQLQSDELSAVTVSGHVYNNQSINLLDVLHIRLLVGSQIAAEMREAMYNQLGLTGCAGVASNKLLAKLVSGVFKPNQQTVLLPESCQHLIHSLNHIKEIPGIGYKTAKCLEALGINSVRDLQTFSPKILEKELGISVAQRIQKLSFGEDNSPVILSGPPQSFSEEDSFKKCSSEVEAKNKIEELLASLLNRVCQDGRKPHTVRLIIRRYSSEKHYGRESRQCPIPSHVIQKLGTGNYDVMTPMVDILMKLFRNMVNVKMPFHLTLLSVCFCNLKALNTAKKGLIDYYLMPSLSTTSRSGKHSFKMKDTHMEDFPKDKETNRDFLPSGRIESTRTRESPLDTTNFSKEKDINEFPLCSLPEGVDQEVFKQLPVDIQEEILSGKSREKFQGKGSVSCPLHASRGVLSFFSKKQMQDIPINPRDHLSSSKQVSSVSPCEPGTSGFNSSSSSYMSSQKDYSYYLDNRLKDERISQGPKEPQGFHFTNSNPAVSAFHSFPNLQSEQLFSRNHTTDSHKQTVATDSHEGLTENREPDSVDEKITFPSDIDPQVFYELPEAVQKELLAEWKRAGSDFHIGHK
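Pol iota at 10 nM preincubated 15 min with compounds at room temperature; reaction started with fluorescent substrate, 50 nM final. Fluorescence read kinetically at 0 and 10 min; buffer-only wells as negative control.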
WRN helicase inh: blocks human WRN helicase; actives 0.46% (n = 360,000); WRN helicase unwinding, fluorescent forked duplex, kinetic; Q14191; Potency, µM (series often up to 114 µM), inactives show at the top dose activity change, negative = inhibition, actives largely listed as inhibitors; also: % is scaled to controls: 0 for no effect and ±100 for the full control effect; nearly all actives have a fitted effect of over 55% in size
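Enzyme (20 nM final) and test compound sit together 15 min at room temperature before substrate addition. Substrate is a single-forked duplex oligonucleotide (100 nM) labelled with fluorophore and quencher, with 2 mM ATP; helicase unwinding raises red fluorescence, read kinetically.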
Pol beta inh: blocks human DNA polymerase beta activity; P06746; Pol beta primer extension/strand displacement, fluorescence kinetic; actives 1.3% (n = 340,000); Potency, µM (series often up to 114 µM), for the others: top-dose activity change, negative = inhibition, usual class: inhibitors; also: % is scaled to controls: 0 for no effect and ±100 for the full control effect
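Kinetic readout of DNA synthesis with strand displacement by Pol beta. Compound and 10 nM enzyme sit 15 min at room temperature; 50 nM substrate starts the reaction, read immediately and at 10 min.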
Pol eta inh: DNA polymerase eta (human) inhibition | recombinant Pol eta, fluorescent DNA replication assay | Potency, µM (doses to about 114 µM), for inactives: top-dose activity change, negative = inhibition, actives largely listed as inhibitors | actives 1.2% (n = 390,000); also: % is scaled to controls: 0 for no effect and ±100 for the full control effect
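Pol eta at 10 nM preincubated with compounds 15 min at room temperature; reaction started with fluorescent substrate (50 nM final) and read kinetically at 0 and 10 min.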
TbPGK inh: validation of Trypanosoma brucei phosphoglycerate kinase inhibitors. actives 79% (n = 500). TbPGK coupled GAPDH assay, Kinase-Glo luminescence. shares compounds with POLK inh. Potency, µM (titrated, usually from 57.5 µM), without a hit: at the top dose activity change, negative = inhibition, usual class: inhibitors. AID 686980; also: % is scaled to controls: 0 for no effect and ±100 for the full control effect; nearly all actives have a fitted effect of over 65% in size
POLI cherry-pick: Human Pol iota inhibitor confirmatory assay; actives 77% (n = 1,500); shares compounds with POLK inh; Potency, µM, usual class: inhibitors; Pol iota primer extension, TAMRA/BHQ fluorescence
* hit, by the source's call; u = inconclusive; x = no result shown; [ ] = another dose, or the depositor's remark. Only some compounds are listed: those with a hit (about 2.4% of all), similar ones and a draw of the others. Calls follow the shape of the dose curve; as a rule, active = well fitted curve in the direction sought with a large enough effect; inconclusive = small, poorly fitted or top-dose-only effect, or another doubt; inactive = no such curve, though single readings can be large; an effect the other way counts as inactive or inconclusive. Potency is read from the fitted curve at half-maximal effect.

SMILES | FEN1 inh | POLK inh | Pol iota inh | WRN helicase inh | Pol beta inh | Pol eta inh | TbPGK inh | others
COc1cc(/C=C2/C(=N)N3C(=NC2=O)SN=C3S(C)(=O)=O)ccc1OS(=O)(=O)c1ccccc1 | x | x | x | x | -53% | x | x
Nc1nc(N)nc(-c2cccc(Cl)c2Cl)n1 | -10% | -20% | 16% | -3% | x | 2% | x
CCc1nc2sc3ccccc3c(=O)c2c(=O)n1Cc1ccco1 | u | 50µM* | 16µM* | 56µM* | 20µM* | 32µM* | x | POLI cherry-pick=u
C/C(=N\NC(=O)c1cc(O)cc(O)c1)c1ccc(NC(=O)Cc2ccccc2)cc1 | 50µM* | 22µM* | 5µM* | 20µM* | 1.6µM* | 3.2µM* | 1.8µM*
CCN(CC)C1=N/C(=C\c2ccco2)C(=O)N1c1ccccc1 | -5% | -12% | -26% | -13%[57.1 µM] | -10% | -4% | x
O=C(NN1C(=O)/C(=C/C=C/c2ccccc2)SC1=S)c1ccncc1 | -3% | -8% | u | -33% | -12% | -7% | x
O=C(NC1CCCCC1)c1cc(-c2ccco2)on1 | -3% | -3% | 11% | -8% | -2% | -8% | x
O=C(CCCCCNC(=S)Nc1ccc(Cl)cc1)C[N+](=O)[O-] | 2% | 1% | 12% | -9% | 11% | -18% | x
Cc1ccc(C(=O)O/N=C(\N)c2ccccn2)c(C)c1 | 0% | -14% | 119% | -2% | -2% | 0% | 7.3µM*
O=C(CCO)c1ccc(O)cc1 | 22µM* | 8.9µM* | 5µM* | 28µM* | u | 3.5µM* | 1.6µM*
CCc1ccc2[nH]c(=O)c(CN(Cc3ccccc3)Cc3nnnn3Cc3ccco3)cc2c1 | -20% | -11% | u | -9% | 2% | -23% | x
O=C(NNC(=O)c1cc(-c2ccncc2)nc2ccccc12)c1ccccc1O | -2% | -18% | u | -19% | x | -9% | x | POLI cherry-pick=38*
O=C(Cn1c(=O)n(-c2ccccc2)c(=O)c2ccc(C(=O)NCc3ccc4c(c3)OCO4)cc21)Nc1ccc(Br)cc1F | -16% | 3% | 3% | x | 24% | 3% | x
CSc1ccc(C=NNc2ccc(S(=O)(=O)Nc3ccccc3C(=O)O)cc2[N+](=O)[O-])cc1 | -5% | u | 25µM* | u | x | u | 4.1µM*
CCOc1cc(Br)cc(/C=C2\SC(=Nc3ccccc3)NC2=O)c1O | -30% | -5% | u | -9% | u | u | x
COc1ccc(CCNc2ncnc3c2nnn3C)cc1 | 2% | -1%[60.1 µM] | 20% | x | 20% | -12% | x
O=C1C=CC(=O)c2c(O)c(CO)c(CO)c(O)c21 | 16µM* | 3.5µM* | 3.2µM* | 7.9µM* | x | 1µM* | 8.2µM*
O=C(Nc1ccc2c(c1)OCCO2)c1coc2ccccc2c1=O | 2% | -4% | 6% | -16% | 41% | u | 4.1µM*
COc1ccc2nc(C)cc(Nc3ccc(C)cc3)c2c1 | -4% | -9% | -11% | -8% | 1% | -10% | x
Cc1ccncc1C(=O)O | x | 15%[60.1 µM] | x | x | x | x | x
O=C1NC(=Nc2ccc(Cl)cc2)/C(=C/c2ccco2)S1 | -4% | u | 28µM* | -7%[11.6 µM] | 8.9µM* | 56µM* | x | POLI cherry-pick=u

High-throughput results deposited in PubChem BioAssay by National Center for Advancing Translational Sciences (NCATS).
